Results reported in PubChem BioAssay AID1159580 (chemical genetic matrix, 2015).
Several values for one entry are separate records, joined by “and”; a condition that tells them apart may be missing. Equal entries are not always repeated. The whole screen tested about 5,500 compounds, of which about 2,000 (36%) were called active. Inconclusive results (about 18%) are left out. No stated cut-off is given here; in the data, active means normalized growth mostly below about 0.91 (no sharp cut-off); inconclusive means no clear call, values can overlap the other calls; inactive means mostly above about 0.92. The list shows a part of the results.

Assay: chemical genetic growth profiling, strain panel (AID 1159580);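 further: tested at 20 µM; growth read once vehicle control cultures reached saturation at 30 °C; 1 = growth at the plate median or of vehicle wells; lower values mean less growth of the strain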
Details: growth OD
[1] = S. cerevisiae deletion strains, locus YBR229C, strain ROT2, hits give low values
[2] = S. cerevisiae deletion strains, locus YDL101C, strain DUN1, hits give low values
[3] = S. cerevisiae deletion strains, locus YDR150W, strain NUM1, hits give low values
[4] = S. cerevisiae deletion strains, locus YEL061C, strain CIN8, hits give low values
[5] = S. cerevisiae deletion strains, locus YGR078C, strain PAC10, hits give low values
[6] = S. cerevisiae deletion strains, locus YHR030C, strain SLT2, hits give low values
[7] = S. cerevisiae deletion strains, locus YJR043C, strain POL32, hits give low values
[8] = S. cerevisiae deletion strains, locus YJR075W, strain HOC1, hits give low values
[9] = S. cerevisiae deletion strains, locus YKL190W, strain CNB1, hits give low values
[10] = S. cerevisiae deletion strains, locus YLR039C, strain RIC1, hits give low values
[11] = S. cerevisiae deletion strains, locus YLR262C, strain YPT6, hits give low values
[12] = S. cerevisiae deletion strains, locus YMR263W, strain SAP30, hits give low values
[13] = S. cerevisiae deletion strains, locus YMR307W, strain GAS1, hits give low values
[14] = S. cerevisiae deletion strains, locus YNL128W, strain TEP1, hits give low values
[15] = S. cerevisiae deletion strains, locus YNL322C, strain KRE1, hits give low values
[16] = S. cerevisiae deletion strains, locus YOL006C, strain TOP1, hits give low values
[17] = S. cerevisiae deletion strains, locus YPL055C, strain LGE1, hits give low values
[18] = S. cerevisiae deletion strains, locus YPL241C, strain CIN2, hits give low values
[19] = S. cerevisiae strains, strain wild type, hits give low values
[20] = S. cerevisiae deletion strains, locus YAL013W, strain DEP1, hits give low values
[21] = S. cerevisiae deletion strains, locus YHR087W, strain rtc3, hits give low values
[22] = S. cerevisiae deletion strains, locus YJL187C, strain SWE1, hits give low values
[23] = S. cerevisiae deletion strains, locus YLR058C, strain SHM2 (second series), hits give low values
[24] = S. cerevisiae deletion strains, locus YLR085C, strain ARP6, hits give low values
[25] = S. cerevisiae deletion strains, locus YML094W, strain GIM5, hits give low values
[26] = S. cerevisiae deletion strains, locus YMR219W, strain ESC1, hits give low values
[27] = S. cerevisiae deletion strains, locus YNL153C, strain GIM3, hits give low values
[28] = S. cerevisiae deletion strains, locus YNL298W, strain CLA4 (second series), hits give low values
[29] = S. cerevisiae deletion strains, locus YNR030W, strain Alg12, hits give low values
[30] = S. cerevisiae deletion strains, locus YPR135W, strain CTF4, hits give low values

Measured: normalized growth

NCCNC(=O)c1ccc(Cl)cc1
inactive: S. cerevisiae deletion strains, locus YAL040C, strain CLN3, hits give low values 1.07 | S. cerevisiae deletion strains, locus YBR021W, strain FUR4, hits give low values 0.997 | [1] 0.994 | S. cerevisiae deletion strains, locus YCL029C, strain bik1, hits give low values 0.986 | S. cerevisiae deletion strains, locus YCL061C, strain MRC1 (second series), hits give low values 0.997 | S. cerevisiae deletion strains, locus YDL035C, strain GPR1, hits give low values 0.997 | S. cerevisiae deletion strains, locus YDL074C, strain BRE1, hits give low values 1.05 | [2] 0.994 | S. cerevisiae deletion strains, locus YDL134C, strain PPH21, hits give low values 0.98 | S. cerevisiae deletion strains, locus YDL185W, strain tfp1, hits give low values 0.984 | S. cerevisiae deletion strains, locus YDL192W, strain arf1, hits give low values 0.973 | S. cerevisiae deletion strains, locus YDR101C, strain arx1, hits give low values 1.03 | [3] 0.998 and 0.995 | S. cerevisiae deletion strains, locus YDR162C, strain NBP2, hits give low values 0.984 | S. cerevisiae deletion strains, locus YDR318W, strain mcm21, hits give low values 0.987 | S. cerevisiae deletion strains, locus YDR363W, strain ESC2, hits give low values 1.01 | S. cerevisiae deletion strains, locus YDR388W, hits give low values 0.98 | S. cerevisiae deletion strains, locus YDR502C, strain sam2, hits give low values 1 | [4] 0.99 | S. cerevisiae deletion strains, locus YER002W, strain NOP16, hits give low values 1.02 | S. cerevisiae deletion strains, locus YER110C, hits give low values 0.959 | S. cerevisiae deletion strains, locus YER155C, strain BEM2, hits give low values 0.999 | S. cerevisiae deletion strains, locus YER167W, strain BCK2, hits give low values 0.99 | S. cerevisiae deletion strains, locus YGL078C, strain dbp3, hits give low values 0.961 | S. cerevisiae deletion strains, locus YGL086W, strain mad1, hits give low values 1.01 | S. cerevisiae deletion strains, locus YGL248W, strain PDE1, hits give low values 0.996 | [5] 1.03 and 0.988 | S. cerevisiae deletion strains, locus YGR135W, strain pre9, hits give low values 0.948 | S. cerevisiae deletion strains, locus YGR252W, strain gcn5, hits give low values 0.931 | [6] 0.987 | S. cerevisiae deletion strains, locus YHR079C, strain IRE1 (second series), hits give low values 0.991 | S. cerevisiae deletion strains, locus YHR094C, strain hxt1, hits give low values 0.986 | S. cerevisiae deletion strains, locus YHR129C, strain ARP1, hits give low values 0.998 | S. cerevisiae deletion strains, locus YHR200W, strain rpn10, hits give low values 0.983 | S. cerevisiae deletion strains, locus YIL066C, strain RNR3, hits give low values 0.998 | S. cerevisiae deletion strains, locus YIL073C, strain SPO22, hits give low values 0.94 | S. cerevisiae deletion strains, locus YIL125W, strain kgd1, hits give low values 0.988 | S. cerevisiae deletion strains, locus YIR030C, strain dcg1, hits give low values 0.982 | S. cerevisiae deletion strains, locus YJL095W, strain BCK1, hits give low values 1.02 | S. cerevisiae deletion strains, locus YJL134W, strain LCB3, hits give low values 0.991 | S. cerevisiae deletion strains, locus YJL168C, strain set2, hits give low values 0.984 | S. cerevisiae deletion strains, locus YJL187C, strain SWE1 (second series), hits give low values 1 | [7] 1.02 | [8] 0.999 | S. cerevisiae deletion strains, locus YKL009W, strain mrt4, hits give low values 0.969 | S. cerevisiae deletion strains, locus YKL068W, hits give low values 0.989 | S. cerevisiae deletion strains, locus YKL085W, strain MDH1 (second series), hits give low values 1 | S. cerevisiae deletion strains, locus YKL085W, strain MDH1, hits give low values 1 | [9] 0.998 | S. cerevisiae deletion strains, locus YKR001C, strain vps1, hits give low values 0.993 | [10] 1.04 | S. cerevisiae deletion strains, locus YLR058C, strain SHM2, hits give low values 0.988 | S. cerevisiae deletion strains, locus YLR102C, strain apc9, hits give low values 0.976 | [11] 0.996 | S. cerevisiae deletion strains, locus YLR268W, strain sec22, hits give low values 0.992 | S. cerevisiae deletion strains, locus YLR330W, strain CHS5, hits give low values 0.999 | S. cerevisiae deletion strains, locus YLR342W, strain FKS1 (second series), hits give low values 0.984 | S. cerevisiae deletion strains, locus YLR371W, strain rom2, hits give low values 0.991 | S. cerevisiae deletion strains, locus YLR418C, strain cdc73, hits give low values 0.975 | S. cerevisiae deletion strains, locus YML016C, strain PPZ1, hits give low values 0.991 | S. cerevisiae deletion strains, locus YML032C, strain rad52, hits give low values 0.984 | S. cerevisiae deletion strains, locus YML124C, strain tub3, hits give low values 0.99 | S. cerevisiae deletion strains, locus YMR078C, strain ctf18, hits give low values 0.967 | S. cerevisiae deletion strains, locus YMR223W, strain ubp8, hits give low values 0.958 | [12] 1.01 and 0.997 | [13] 0.984 and 0.965 | S. cerevisiae deletion strains, locus YNL067W, strain RPL9B, hits give low values 1.01 | [14] 0.984 and 0.991 | S. cerevisiae deletion strains, locus YNL175C, strain NOP13, hits give low values 0.99 | S. cerevisiae deletion strains, locus YNL197C, strain WHI3, hits give low values 0.992 | S. cerevisiae deletion strains, locus YNL224C, strain SQS1, hits give low values 0.999 | S. cerevisiae deletion strains, locus YNL233W, strain BNI4, hits give low values 1.02 | S. cerevisiae deletion strains, locus YNL250W, strain rad50, hits give low values 0.942 | S. cerevisiae deletion strains, locus YNL271C, strain bni1, hits give low values 0.983 | S. cerevisiae deletion strains, locus YNL298W, strain CLA4, hits give low values 0.96 | S. cerevisiae deletion strains, locus YNL307C, strain MCK1, hits give low values 0.981 | [15] 1.01 | S. cerevisiae deletion strains, locus YNR052C, strain pop2, hits give low values 0.974 | [16] 1.08 | S. cerevisiae deletion strains, locus YOL012C, strain htz1 1.91 | S. cerevisiae deletion strains, locus YOL147C, strain pex11, hits give low values 0.985 | S. cerevisiae deletion strains, locus YOR061W, strain CKA2, hits give low values 0.992 | S. cerevisiae deletion strains, locus YOR069W, strain VPS5, hits give low values 0.984 | S. cerevisiae deletion strains, locus YOR083W, strain WHI5 (second series), hits give low values 0.99 | S. cerevisiae deletion strains, locus YOR136W, strain idh2, hits give low values 0.993 | S. cerevisiae deletion strains, locus YOR144C, strain elg1, hits give low values 0.983 | S. cerevisiae deletion strains, locus YOR184W, strain ser1, hits give low values 0.968 | S. cerevisiae deletion strains, locus YOR316C, strain cot1, hits give low values 0.981 | [17] 1.01 | [18] 0.997 | S. cerevisiae deletion strains, locus YPR119W, strain clb2, hits give low values 0.977 | S. cerevisiae deletion strains, locus YPR141C, strain kar3, hits give low values 0.978 | S. cerevisiae deletion strains, locus YPR163C, strain tif3, hits give low values 0.987 | S. cerevisiae deletion strains, locus YPR167C, strain met16, hits give low values 0.973 | S. cerevisiae deletion strains, strain wtn01, hits give low values 0.968 | [19] 0.998

O=C(NCCSCc1ccco1)c1ccc(Cl)cc1
active: [6] 0.587 | [10] 1.31 [resistant] | [11] 1.19 [resistant]
inactive: [20] 0.976 | [1] 0.991 | [2] 0.976 | [3] 0.815 | [4] 0.994 | [5] 0.989 | [21] 1 | [22] 1 | [7] 0.975 | [8] 1.05 | [9] 1 | [23] 0.96 | [24] 1 | [25] 0.989 | [26] 0.98 | [12] 0.981 | [14] 0.983 | [27] 0.984 | [28] 0.968 | [15] 0.988 | [29] 0.982 | [17] 0.962 | [18] 0.975 | [30] 1.02

COc1ccc(-c2ccnc(SCC(=O)NCCSCc3ccco3)n2)cc1
inactive: [20] 1.01 | [1] 0.998 | S. cerevisiae deletion strains, locus YCL061C, strain MRC1, hits give low values 1.01 | [2] 1 | [3] 0.991 | [4] 1 | [5] 1.01 | [6] 1.09 | [21] 0.998 | [22] 1.02 | [7] 1 | [8] 0.991 | [10] 0.999 | [23] 1 | [24] 0.98 | [11] 1.03 | [25] 1 | [26] 1.01 | [12] 1.01 | [13] 0.993 | [14] 0.999 | [27] 1.02 | [28] 1.01 | [15] 1.01 | [29] 1.01 | [16] 1.03 | [17] 1.02 | [18] 1.01 | [30] 1.03 | [19] 1
